From PubChem
HT1080 IDH1KD tx: toxicity to HT-1080 IDH1 knockdown cells (counter line) | HT-1080 IDH1 knockdown viability, ATP luminescence, 48 h | Potency, µM (series often up to 46.1 µM), inactives show at the top dose activity, negative = toxicity, most hits filed as cytotoxic | 2% of 360,000 active | AID 686971;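 also: 0% = DMSO wells and -100% = cell-free medium wells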
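After a 2 h attachment period, IDH1KD HT-1080 cells took pin-transferred compound for 48 h at 37 °C; ATP-based luminescence after 10 min room-temperature reagent incubation reported viability.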
HepG2 viability: HepG2 cytotoxicity, counter-screen for TGF-b inhibitors; HepG2 CAGA-GFP viability, ATP luminescence, 18 h; Potency, µM (top dose mostly 46.1 µM), for the others: top-dose activity change, negative = cytotoxicity, hits mostly cytotoxic; 0.76% of 410,000 active; AID 588856
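CellTiter-Glo luminescence gave cytotoxicity after 18 hours at 37 degrees C. The cells were HepG2 CAGA-GFP in 1% FBS DMEM, stimulated with 500 pg/mL TGF-beta after compound addition. %Activity was normalised to no-cell wells (complete cell-killing) and DMSO (no toxicity), and curves were fitted and classified.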
TGFb SMAD3 inh: TGF-b pathway inhibition; HepG2 CAGA-GFP TGF-b/SMAD3 reporter, GFP fluorescence, 18 h; TGF-beta stimulated, 500 pg/mL final; Potency, µM (doses to about 46.1 µM), for the others: at the highest dose activity, negative = inhibition, hits mostly inhibitors; 1.2% of 410,000 active; AID 588855; also: % is scaled to controls: 0 for no effect and ±100 for the full control effect; nearly all actives have a fitted effect of over 65% in size
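TGF-beta reporter screen: HEPG2 CAGA-GFP, 1% FBS, 500 pg/mL TGF-beta final, 18 h; per-cell GFP summed per well; curves fitted and categorized by class.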
TDP1 cell noCPT: qHTS for Inhibitors of human tyrosyl-DNA phosphodiesterase 1 (TDP1): qHTS in cells in absence of CPT. DT40 Tdp1-/- hTDP1 cells, no CPT, ATP luminescence, 48 h. Potency, µM (series often up to 46.2 µM), for the others: top-dose activity change, negative = growth inhibition, actives largely listed as inhibitors. 15% of 420,000 active. AID 686978, 2013; also: % is scaled to controls: 0 for no effect and ±100 for the full control effect; nearly all actives have a fitted effect of over 55% in size
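A cellular qHTS used chicken DT40 cells lacking endogenous Tdp1 but carrying stably transfected human TDP1. Compounds were applied without camptothecin, and cell growth kinetics were judged by ATP-dependent luminescence after ≥48 hr.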
HT1080-NT tox: kills 2HG-producing HT-1080-NT fibrosarcoma cells; HT-1080-NT fibrosarcoma viability, CellTiter-Glo ATP luminescence, 48 h; Potency, µM (series often up to 46.1 µM), for the others: at the highest dose activity, negative = less viability, actives largely listed as cytotoxic; 1.6% of 360,000 active;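 also: NT is the 2HG producing partner of a matched IDH1 knockdown line; 0% = DMSO-treated cells and -100% = media-only wells without cells; nearly all actives have a fitted effect of over 55% in size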
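Viability of the 2HG-overproducing fibrosarcoma line after 48 hours of compound exposure at 37 degrees C was determined by luminescence with CellTiter-Glo, and concentration-effect curves were then fitted and categorized.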
DT40 TDP1 CPT: DT40-hTDP1 cell growth loss with CPT; chicken DT40 Tdp1-/-;hTDP1 cells + 20 nM CPT, ATP luminescence, 48 h; Potency, µM (titrated, usually from 46.2 µM), for the others: at the top dose activity change, negative = growth inhibition, hits mostly inhibitors; 12% of 420,000 active; also: % is scaled to controls: 0 for no effect and ±100 for the full control effect; nearly all actives have a fitted effect of over 55% in size
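Cell growth measured by CellTiter-Glo luminescence after a minimum 48 h, 37 C compound exposure with 20 nM CPT in Tdp1-knockout DT40 cells stably expressing hTDP1, seeded 400/well; qHTS titration format.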
Starred values were filed as active, the others as inactive; ? = inconclusive; nt = no result given. An excerpt weighted towards active compounds, which were near 17% of everything screened. Calls follow the shape of the dose curve; as a rule, active = well fitted curve in the direction sought with a large enough effect; inconclusive = small, poorly fitted or top-dose-only effect, or another doubt; inactive = no such curve, though single readings can be large; an effect the other way counts as inactive or inconclusive. Potency is read from the fitted curve at half-maximal effect.

SMILES	HT1080 IDH1KD tx	HepG2 viability	TGFb SMAD3 inh	TDP1 cell noCPT	HT1080-NT tox	DT40 TDP1 CPT
CCc1cc(C(=O)N=Nc2c(O)[nH]c3c(Br)cc(Br)cc23)c2ccccc2n1	-12%	14%	-19%	?	?	21µM*
CN(C)CCNc1ncnc2oc(-c3ccccc3)c(-c3ccccc3)c12	-3%	-33%	6%	?	-6%	?
CC(CCc1ccc(O)cc1)NCCc1ccc(O)c(O)c1 (stereo unspecified)	?	-5%	0%	15µM*	?	27µM*
CCOc1ccccc1C(=O)Nc1cc2c(cc1N1CCOCC1)n(C)c(=O)n2C	nt	-33%	-2%	16µM*	nt	15µM*
CN1C(=O)c2cccc(NC(=O)Cc3ccccc3)c2C1=O	19%	-12%	-2%	-13%	-7%	-2%
Cc1ccc2cc(CCNS(=O)(=O)c3ccc(F)cc3)c(=O)[nH]c2c1	6%	-16%	5%	18µM*	12%	21µM*
Cc1cccc(CS(=O)(=O)c2ncc(Cl)c(C(=O)Nc3nc4ccc(F)cc4s3)n2)c1	nt	-24%	?	2.3µM*	nt	2.3µM*
COc1ccc(C(=O)/C=C/c2ccc(OC)c(CN3CCOCC3)c2)cc1	?	-32%	?	23µM*	-4%	?
O=S(=O)(c1ccccc1Br)N1CCN(c2nc(-c3cccs3)nc3ccccc23)CC1	nt	5%	-1%	?	nt	?
